Assay results reported in PubChem BioAssay (NCI).
“And” between values parts separate entries of the source, which are not always exact repeats. Identical values can stand only once. Compounds without any hit were thinned out: in the full panel of roughly 83,000, 20% have a hit.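 Results are percent growth after 48 hours of single-concentration exposure. 100 means growth as in untreated cells, lower positive values show inhibition; negative values down to -100 show cell death.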 The source made the active and inactive calls. The calls were made as follows: active = growth percent below 10; inactive = the rest.

System: SF-295 CNS
Assay: NCI-60 one-dose screen, 48 h (100 = growth as untreated, 0 = no growth, -100 = all killed)
Conditions: 10 µM unless noted

Compound	growth
ON=C1CCCCCCCC1	105% (inactive) and 103% (inactive)
CCOC(=O)N(O)c1ccc(/C=C/c2ccccc2)cc1	41.7% (inactive) and 11.4% (inactive)
O=S(=O)(O)c1ccc(N=Nc2ccc(N=Nc3cccc4ccccc34)c(S(=O)(=O)O)c2)cc1	106% (inactive)
COc1ccc(-c2nn3c(-c4cc(F)c(Cl)cc4Cl)nnc3s2)cc1	13.1% (inactive)
CCc1c2c(nc3ccc(OCc4ccc(B5OC(C)(C)C(C)(C)O5)cc4)cc13)-c1cc3c(c(=O)n1C2)COC(=O)[C@]3(O)CC	5.44% (active)
O=C(O)c1ccccc1Cc1ccc(F)c2ccccc12	71.1% (inactive) and 103% (inactive)
CCCCC1COc2cccc3c2N1C=C/C3=C\C(=O)N(C)c1cccc(Cl)c1 (stereo not drawn)	97.6% (inactive)
COc1ccc(/C=C2\COc3ccc(O)c(O)c3C2=O)c(OC)c1OC	91.7% (inactive)
CC12OC(CC(O)C1O)n1c3ccccc3c3c4c(c5c6ccccc6n2c5c31)C(=O)N(CCN1CCOCC1)C4=O (stereo not drawn)	-14.5% (active)
COc1ccc(/C=N/C2=C(C#N)C(c3ccccc3)c3c(ccc4ccccc34)O2)cc1 (stereo not drawn)	10.9% (inactive)
COc1ccc(-c2cc3cnc4ccccc4c3oc2=O)cc1	96.7% (inactive)
O=C(/C=C/c1ccc(F)cc1)Nc1ncc(Cc2ccc(F)cc2)s1	20.2% (inactive)
COc1cc(/C=C2\CCC/C(=C\c3cc(CN4CCCC4)c(O)c(OC)c3)C2=O)cc(CN2CCCC2)c1O	62.5% (inactive)
CN(C)CCCn1c2c(c3ccc(N4CCNCC4)cc3c1=O)C(=O)c1ccccc1-2	-5.76% (active)
C=CCOc1ccc(/C=C2\SC(=S)N(CCc3ccc(O)cc3)C2=O)cc1	91.1% (inactive)
CCOC(=O)C1=C(C)N=C2SC=C(c3ccc(F)cc3)N2[C@H]1c1cn(-c2ccccc2)nc1-c1ccc(Cl)cc1	99% (inactive)
COc1ccc(/C=N/NC(=O)CN2CCN(c3cc4c(cc3F)c(=O)c(C(=O)O)cn4C3CC3)CC2)cc1O	104% (inactive)
COc1cccc(C2C(C#N)=C(N)Oc3cc(OCCCCCC[P+](c4ccccc4)(c4ccccc4)c4ccccc4)ccc32)c1 (stereo not drawn)	-41.4% (active)
Cc1nn(-c2nc(-c3cc4ccccc4oc3=O)cs2)c(C)c1N=Nc1ccccc1	104% (inactive)

Compound	growth
Cn1cc2c(=O)nc3c(-c4nc5ccccc5[nH]4)n[nH]n3c2n1	106% (inactive)
O=C1c2cccc3cccc(c23)C(=O)N1N1C(=O)c2cccc3c(N4CCNCC4)ccc(c23)C1=O	101% (inactive)
Cc1nc2sc(C(=O)Nc3cccc4ncccc34)c(N)c2cc1C(C)O (stereo not drawn)	59.8% (inactive)
CCOC(=O)c1nc2c3ccccc3cnn2c1C(=O)c1ccc(OC)cc1	98.7% (inactive)
O=C1/C(=C/c2ccccc2[N+](=O)[O-])Cc2ccccc21	23% (inactive) and 28.3% (inactive)
COc1cc(/C=C2/C=C(c3ccc(C(C)(C)C)cc3)N(CCc3ccc(S(N)(=O)=O)cc3)C2=O)cc(OC)c1OC	49.4% (inactive)
COC(=O)N/N=C/c1c[n+]([O-])c2ccccc2[n+]1[O-]	93.4% (inactive)
Cc1nc(-n2[nH]c(=O)ccc2=O)sc1N=Nc1ccccc1	99.3% (inactive)
CC1(Cc2ccccc2)CC2=C(C(=O)O1)C(c1ccccc1)NC(=O)N2 (stereo not drawn)	104% (inactive)
Cc1ccc(/C=C/c2c(C(=O)/C=C/c3ccccc3)c(C)nc3ccccc23)cc1	31.9% (inactive)
CC1=C2[C@@H](CC1)[C@]1(C)O[C@@](C3CC3)(C[C@H]1OC(=O)CO)[C@H]2OC(=O)/C=C/c1ccccc1	100% (inactive)
COc1ccc(S(=O)(=O)Nc2cc(Sc3cccc4cccnc34)c(O)c3ccccc23)cc1	22.3% (inactive)
CCN(CC)CCCN1C(=O)c2c(c(C)c3c(oc4cc(OC)ccc43)c2C)C1=O	100% (inactive)
CN1Cn2c(ccc2C(F)(F)F)C(=O)CS1(=O)=O	103% (inactive)
O=c1cc(N/N=C/c2ccc(F)cc2)c2cc(Cl)ccc2[nH]1	100% (inactive)
Cc1cccc(-c2nnc(SCC(=O)Nc3ncc(Cc4ccccc4)s3)n2N2C(=O)CSC2=S)c1	77.7% (inactive)
COc1ccc(/C(C)=C(\c2ccc(OCCN3CCCCCC3)cc2)c2ccc(OC(=O)C3CCCCC3)cc2)cc1	-90.3% (active)
COc1ccc2c(c1)c(C(=O)c1nc(-c3cn(C)c4ccccc34)no1)cn2C	90% (inactive)
CCOC(=O)c1nnn(Cc2cc(=O)oc3c2ccc2ccccc23)c1C	98.8% (inactive)
